A selection: hits, their analogues and other compounds. The true share with any hit is near 1.5%.
PKA kinase inh: inhibitors of human PKA kinase activity, primary screen, biochemical, ATP-depletion luminescence, Kemptide substrate. inhibition, % at 6 µM. PKA Kemptide phosphorylation, Kinase-Glo ATP luminescence. 65,000 tested, 0.1% active. cAMP-dependent protein kinase catalytic subunit alpha (Homo sapiens), P17612;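 active means inhibition above the screen-wide mean inhibition plus 3 SD, cut at about 21% in these data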
SK-BR-3 tox 24h: SK-BR-3 proliferation inhibitors, primary screen, cell-based, human, 24 h. 41,000 tested, 0.47% active. SK-BR-3 viability, CellTiter-Glo ATP luminescence; hits give low values. viability, % at 10 µM. AID 847, 2007;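 active means viability at or below the median of all test compounds minus 3 SD, in both replicates if run twice, cut at about 45% in these data; inconclusive means duplicate replicates that disagree with each other; inactive means viability above that cutoff in every replicate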;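 further: 100% = median untreated cell wells and 0% = median positive control drug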
JNK3 inh: JNK3 kinase activity inhibitors, primary screen, biochemical, human, purified enzyme | 60,000 tested, 0.61% active | Mitogen-activated protein kinase 10 (Homo sapiens), P53779 | inhibition, % at 8 µM | AID 746, 2007 | HTS; in the data active means inhibition above about 17%;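 further: 0% = DMSO and 100% = reference inhibitor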
Target sequence (P53779 whole entry, looked up): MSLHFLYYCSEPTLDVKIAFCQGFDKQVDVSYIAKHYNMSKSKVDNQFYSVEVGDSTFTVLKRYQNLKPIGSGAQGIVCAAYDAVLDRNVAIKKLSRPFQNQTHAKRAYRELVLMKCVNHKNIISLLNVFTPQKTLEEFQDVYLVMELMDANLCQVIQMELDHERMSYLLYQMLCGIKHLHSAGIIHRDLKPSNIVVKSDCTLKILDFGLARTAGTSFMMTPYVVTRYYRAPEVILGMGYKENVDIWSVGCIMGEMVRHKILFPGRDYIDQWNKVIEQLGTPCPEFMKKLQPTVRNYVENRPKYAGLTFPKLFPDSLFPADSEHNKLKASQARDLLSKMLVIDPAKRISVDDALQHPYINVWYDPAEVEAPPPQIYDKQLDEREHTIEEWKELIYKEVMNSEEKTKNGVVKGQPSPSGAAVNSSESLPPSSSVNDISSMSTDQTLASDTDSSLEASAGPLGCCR
ROCK2 blocker: inhibitors of human ROCK2 kinase, primary screen, biochemical, high-throughput, luminescence; 60,000 tested, 0.35% active; AID 604, 2007; inhibition, % at 6 µM; purified ROCK2, Kinase-Glo ATP depletion luminescence;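 active means inhibition above the screen-wide mean inhibition plus 3 SD, cut at about 18% in these data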;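 further: plate controls were DMSO wells for no effect and Y-27632 control wells after no-enzyme background subtraction for full effect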
Her2 expr inh: inhibitors of Her2 protein expression, primary screen, SKBR-3 cells, AlphaScreen, 66K library; Receptor tyrosine-protein kinase erbB-2 (Homo sapiens), P04626; SKBR-3 HER2 protein level, 18-24 h; hits give low values; HER2 level % of control, % at 10 µM; 65,000 tested, 0.69% active; AID 645, 2007;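 active means HER2 level under 5% of the carrier-only control; inconclusive means no clear call, values can overlap the other calls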;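 further: 100% = DMSO carrier and 0% = 500 nM PU-H71 HSP90 inhibitor; lower value means stronger loss of Her2 protein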
Starred values were filed as active, the others as inactive.

Screening CC(C)(C)C(=O)CNS(=O)(=O)c1ccc(S(=O)(=O)NC2CCCC2)cc1 returned PKA kinase inh 12, SK-BR-3 tox 24h 72, JNK3 inh 3, ROCK2 blocker 5 and Her2 expr inh 65.
COCc1cc(C)nc(Nc2ccc(C)c(C)c2)c1C#N was read as PKA kinase inh 1, JNK3 inh 0, ROCK2 blocker 4 and Her2 expr inh -3.1*.
For c1ccc(CCCNc2ncnc3nc[nH]c23)cc1 the results were PKA kinase inh 22*, JNK3 inh -1, ROCK2 blocker 8 and Her2 expr inh 87.
Screening Cc1cc(C)c(O)c(-c2cc(C(=O)Nc3ccc(S(=O)(=O)N4CCOCC4)cc3)[nH]n2)c1 returned PKA kinase inh -3, SK-BR-3 tox 24h 67, JNK3 inh -7, ROCK2 blocker -7 and Her2 expr inh -11*.
`CC(C)Cn1c(SCC(=O)c2ccc(Cl)s2)nnc1-c1ccco1` gave PKA kinase inh 8, JNK3 inh -3, ROCK2 blocker 3 and Her2 expr inh 126.
`Cc1ccc2c(c1)N(CCCC(=O)NCCCN1CCCC1=O)C(=O)CO2` gave PKA kinase inh 5, JNK3 inh 2, ROCK2 blocker -1 and Her2 expr inh 117.
For Cc1ccc(Cl)cc1N1CCN(Cc2nc3c(c(=O)[nH]c(=O)n3C)n2CCc2ccccc2)CC1 the results were PKA kinase inh -3, JNK3 inh -7, ROCK2 blocker -4 and Her2 expr inh 45.
For Cc1ccccc1NC(=O)CN1C(=O)COc2ccc(Cl)cc21 the results were PKA kinase inh 4, JNK3 inh 2, ROCK2 blocker 2 and Her2 expr inh 78.
`CCSc1nc(-c2ccco2)ccc1C#N` gave PKA kinase inh -9, SK-BR-3 tox 24h 90, JNK3 inh -2, ROCK2 blocker -9 and Her2 expr inh 39.
Screening CCOP(=O)(c1ccccc1)C1(C#N)CCCC1 (stereo unspecified) returned PKA kinase inh 1, SK-BR-3 tox 24h 85, JNK3 inh 1, ROCK2 blocker 1 and Her2 expr inh 101.
COc1ccc2c(C=Nc3c(C)n(C)n(-c4ccccc4)c3=O)c(O)n(Cc3ccco3)c(=O)c2c1 was read as PKA kinase inh -4, JNK3 inh -1, ROCK2 blocker 5 and Her2 expr inh 98.
`CCN1C=CC(=C2C(=O)c3ccccc3C2=O)C=C1` gave PKA kinase inh -4, JNK3 inh 62*, ROCK2 blocker -32 and Her2 expr inh 91.
Screening Cn1c(C(=O)N2CCCC(C(=O)N3CCN(C(=O)c4ccco4)CC3)C2)cc2sccc21 (stereo unspecified) returned PKA kinase inh -7, JNK3 inh -3, ROCK2 blocker 84* and Her2 expr inh 108.
Screening Cc1cc(NC(=O)COC(=O)COc2ccc3c(c2)CCC3)no1 returned PKA kinase inh -1, JNK3 inh 15, ROCK2 blocker -1 and Her2 expr inh 70.
Screening COc1ccccc1N(CCC#N)C(=O)CSc1nc(-c2ccccc2)cn1N returned PKA kinase inh 3, JNK3 inh -2, ROCK2 blocker 3 and Her2 expr inh 98.
For CCOC(=O)CSc1nnc(-c2ccc(NS(=O)(=O)c3ccc(C)cc3)cc2)o1 the results were PKA kinase inh 6, JNK3 inh -7, ROCK2 blocker -1 and Her2 expr inh -1.4*.
Screening COc1ccc(-n2nnc3c(SCC(=O)NCC4CCCO4)ncnc32)cc1 (stereo unspecified) returned PKA kinase inh -2, JNK3 inh -3, ROCK2 blocker -2 and Her2 expr inh -0.9*.
Screening CC1CCN(c2ccccc2N)CC1 returned PKA kinase inh 0, SK-BR-3 tox 24h 102, JNK3 inh 4, ROCK2 blocker 1 and Her2 expr inh inconclusive.
`CCCCn1c2c(c3ccccc31)CCc1nonc1-2` gave PKA kinase inh -1, JNK3 inh 8, ROCK2 blocker -4 and Her2 expr inh 81.
CC1=CC(=C2C(=O)c3ccccc3C2=O)C=C(C)N1Cc1ccco1 was read as PKA kinase inh -4, SK-BR-3 tox 24h 75, JNK3 inh 34*, ROCK2 blocker 0 and Her2 expr inh 79.
CCOc1ccccc1N(CC(=O)N1CCCCCC1)S(C)(=O)=O was read as PKA kinase inh 9, SK-BR-3 tox 24h 86, JNK3 inh 5, ROCK2 blocker 6 and Her2 expr inh 102.
Screening [N-]=[N+]=CC(=O)CC(c1ccccc1)N1C(=O)c2ccccc2C1=O (stereo unspecified) returned PKA kinase inh -5, SK-BR-3 tox 24h 88, JNK3 inh 2, ROCK2 blocker 0 and Her2 expr inh -28*.
NC(=O)c1sc2nc(N3CCCCC3)c3c(c2c1N)CCCC3 was read as PKA kinase inh 27*, SK-BR-3 tox 24h 111, JNK3 inh 6, ROCK2 blocker 42* and Her2 expr inh 94.
`CC(C)CN(CC(C)C)C(=O)C12CCC(C)(C(=O)C1)C2(C)C` (stereo unspecified) gave PKA kinase inh 12, SK-BR-3 tox 24h 115, JNK3 inh -4, ROCK2 blocker 3 and Her2 expr inh 110.
CC1(c2cccs2)CC(c2cccs2)=C(C#N)C(=O)N1 (stereo unspecified) was read as PKA kinase inh 12, SK-BR-3 tox 24h 80, JNK3 inh 8, ROCK2 blocker 6 and Her2 expr inh 87.
Screening COc1ccc(CCNC(=O)C2CCCN(Cc3nc(-c4ccccc4C)oc3C)C2)cc1OC (stereo unspecified) returned PKA kinase inh 4, JNK3 inh 5, ROCK2 blocker 5 and Her2 expr inh 92.
For O=C(O)CN1C(=O)CC(Cc2ccc(Cl)cc2)C1=O (stereo unspecified) the results were PKA kinase inh -1, SK-BR-3 tox 24h 67, JNK3 inh 3, ROCK2 blocker -2 and Her2 expr inh -20*.
CCOc1ccc(S(=O)(=O)N2CCN(c3ccccc3)CC2)c2cccnc12 was read as PKA kinase inh 8, SK-BR-3 tox 24h 42*, JNK3 inh 0, ROCK2 blocker 5 and Her2 expr inh 126.
For CC(C)n1nc(C(=O)OCC(=O)N(C)C2CCS(=O)(=O)C2)c2ccccc2c1=O (stereo unspecified) the results were PKA kinase inh 0, JNK3 inh 21*, ROCK2 blocker 0 and Her2 expr inh 89.
Cn1c(CSc2ncccn2)nnc1SCC(=O)N1CCCc2ccccc21 was read as PKA kinase inh 9, SK-BR-3 tox 24h 24*, JNK3 inh 0, ROCK2 blocker 0 and Her2 expr inh 128.
`CC1CCN(c2ccc(C(=O)O)cc2N)CC1` gave PKA kinase inh -1, SK-BR-3 tox 24h 43*, JNK3 inh -8, ROCK2 blocker -2 and Her2 expr inh 84.
Screening Cc1nc2nc(-c3ccco3)nn2c(C)c1Cl returned PKA kinase inh 6, SK-BR-3 tox 24h 113, JNK3 inh 6, ROCK2 blocker 5 and Her2 expr inh -8.6*.

Screening data: PubChem BioAssay, several laboratories
